According to PubChem BioAssay (NCI):
Compounds without any hit were thinned out: in the full panel of roughly 83,000, 20% have a hit.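 Values shown are percent growth following 48 h exposure of cells in 96-well plates to a single concentration of compound; below 10 was considered active.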 Calls of active or inactive are those of the source.

How the values were obtained:
Test in all cases: NCI-60 one-dose screen, 48 h (100 = growth as untreated, 0 = no growth, -100 = all killed)
Conditions in all cases: 10 µM unless noted
[1] = system: SK-MEL-2 melanoma
[2] = system: SN12C renal
[3] = system: UO-31 renal
[4] = system: TK-10 renal
[5] = system: ACHN renal
[6] = system: CAKI-1 renal
[7] = system: A498 renal
[8] = system: CCRF-CEM leukemia
[9] = system: MOLT-4 leukemia
[10] = system: EKVX NSCLC

Measured: growth

O=S1(=O)c2ccccc2Oc2ccccc21
inactive: [1] 100% | [2] 96.8% | [3] 93.9% | [4] 101% | [5] 99.7% | [6] 92.9% | [7] 99.7% | [8] 127% | [9] 111%

CC(=O)OC/C(C)=C\CC(C)COC(C)=O (configuration not stated)
inactive: [1] 113% | [2] 99.6% | [3] 87.7% | [4] 112% | [5] 96.9% | [6] 96.3% | [7] 95.7% | [8] 96.9% | [9] 111%

Cc1cc(Nc2ccc3c(c2)OCO3)c2cc3c(cc2n1)OCO3
active: [7] -1.69% | [8] -7.98%
inactive: [1] 22.5% | [2] 47% | [3] 28.5% | [4] 59.7% | [5] 50.9% | [6] 19.5% | [9] 35.8%

CC(C)=CCC[C@@H](C)[C@H]1CC[C@@]2(C)C3=C(CC[C@]12C)[C@@]1(C)CC[C@H](O)C(C)(C)[C@@H]1CC3
inactive: [1] 118% | [2] 102% | [3] 111% | [4] 112% | [5] 101% | [6] 99.1% | [7] 114% | [9] 99%

COC(CCCl)c1ccc(Cl)cc1 (configuration not stated)
inactive: [1] 83.5% | [2] 106% | [3] 84.5% | [4] 86.3% | [5] 88.9% | [6] 101% | [7] 109% | [9] 95%

CC(C)N(CCCC#N)C(C)C
inactive: [1] 121% | [2] 94% | [3] 86% | [4] 104% | [5] 98% | [6] 95.1% | [7] 79.4% | [9] 112%

O=C1NC(=O)C(c2ccccc2)O1 (configuration not stated)
inactive: [1] 90.1% | [2] 103% | [3] 87.6% | [4] 101% | [5] 99.2% | [6] 98% | [7] 102% | [9] 98.3%

O=Cc1ccc(O)c(O)c1
inactive: [1] 103% | [2] 94.9% | [3] 84.2% | [4] 107% | [5] 114% | [7] 88.4% | [8] 57.8% | [9] 80.5%

O=C(O)c1ccc([N+](=O)[O-])cc1S(=O)(=O)O
inactive: [1] 95.9% | [2] 103% | [3] 102% | [4] 99.3% | [5] 106% | [7] 108% | [8] 81.2% | [9] 105%

CCOC(=O)CNC
inactive: [1] 117% | [2] 96.4% | [3] 107% | [4] 126% | [5] 91.1% | [7] 83.1% | [8] 92.3% | [9] 103%

CSc1nc2[nH]ncc2c(=O)[nH]1
inactive: [1] 111% | [2] 101% | [3] 101% | [4] 104% | [5] 110% | [7] 75.4% | [8] 118% | [9] 110%

Nc1ccn(C2CC(N)C(CO)O2)c(=O)n1 (configuration not stated)
inactive: [1] 122% | [2] 67.4% | [3] 72.6% | [4] 99.4% | [5] 20.1% | [6] 42.3% | [7] 100% | [9] 31%

CC(=O)c1cccc(O)c1
inactive: [1] 103% | [2] 107% | [3] 90.5% | [4] 90% | [6] 97.9% | [7] 38.3% | [8] 106% | [9] 95.9%

O=S(=O)(OCCOS(=O)(=O)c1ccccc1)c1ccccc1
inactive: [1] 103% | [2] 97.1% | [3] 83.2% | [4] 102% | [6] 89.8% | [9] 93%

CC(C)C1CCC(C)C(O)C1 (configuration not stated)
inactive: [10] 102% | [2] 96.3% | [3] 89.3% | [4] 99.2% | [5] 104% | [6] 98% | [7] 92% | [8] 96.1% | [9] 113%

CCCCNC(=O)c1ccc(OCC)cc1
inactive: [10] 103% | [2] 103% | [3] 101% | [4] 105% | [5] 109% | [6] 100% | [7] 94.2% | [8] 94.9% | [9] 105%

Cc1cc(=O)n(Nc2ccccc2)c(O)c1C#N
inactive: [1] 96.4% | [2] 99.4% | [4] 104% | [5] 104% | [6] 92.5% | [7] 115% | [8] 99.8% | [9] 103%

CN(C(=S)S(=O)(=O)C12CC3CC(CC(C3)C1)C2)c1ccccc1
inactive: [10] 104% | [2] 90.4% | [3] 71.5% | [4] 107% | [5] 93.9% | [6] 81.8% | [7] 98.6% | [8] 15.9% | [9] 11.9%

Cc1nc(O)cc(=O)[nH]1
inactive: [10] 108% | [2] 109% | [3] 72.8% | [4] 107% | [5] 107% | [6] 109% | [7] 96.2% | [8] 106% | [9] 103%

Cc1ccc(S(=O)(=O)NC(=O)NCCSSCCNC(=O)NS(=O)(=O)c2ccc(C)cc2)cc1
inactive: [1] 112% | [2] 100% | [4] 102% | [5] 96.2% | [6] 96.5% | [7] 93.1% | [8] 99.1% | [9] 110%

C/C(O)=C(/C=N\C(=S)Nc1ccc(S(=O)(=O)Nc2nccs2)cc1)C(=O)Nc1ccccc1C
inactive: [10] 101% | [2] 87.5% | [3] 93.2% | [4] 111% | [5] 99.9% | [6] 91.9% | [7] 60.5% | [8] 87.4% | [9] 83.7%

CC(=O)NNC(=S)N/C=C/c1c(C)ccc([N+](=O)[O-])c1[N+](=O)[O-]
inactive: [10] 99.3% | [2] 96.2% | [3] 92% | [4] 118% | [5] 98.1% | [6] 98.8% | [7] 105% | [8] 99.9% | [9] 95.5%

CC(C)c1ccc(C(=O)OCCCl)cc1
inactive: [10] 102% | [2] 99.3% | [3] 92.6% | [4] 94.6% | [5] 94.5% | [6] 383% | [7] 92.7% | [8] 107% | [9] 100%

Cc1ccc(S(=O)(=O)Oc2ccc3sc4c(CO)ccc(NCCN(C)C)c4c(=O)c3c2)cc1
active: [10] -66.7% [100 µM] | [2] -94.1% [100 µM] | [3] -95.6% [100 µM] | [4] -91.1% [100 µM] | [5] -92.7% [100 µM] | [6] -91% [100 µM] | [7] -71.6% [100 µM] | [8] -27.9% [100 µM] | [9] -34.6% [100 µM]

OC1Cc2ccccc2C1
inactive: [1] 107% | [3] 97.5% | [4] 95.9% | [5] 98.3% | [6] 103% | [7] 82.9% | [9] 98.9%

CCOc1ccc(C(=O)NCC(C)C)cc1
inactive: [10] 106% | [2] 99.9% | [3] 93.5% | [4] 97.8% | [5] 107% | [6] 101% | [7] 92.1% | [8] 103% | [9] 100%

CC(CC(CCC(=O)O)(c1ccccc1)c1ccccc1)N(C)C (configuration not stated)
inactive: [1] 104% | [3] 91.4% | [4] 98.2% | [5] 106% | [6] 95% | [7] 95% | [8] 98.9% | [9] 107%

c1ccc(Nc2ccccn2)nc1
inactive: [1] 95% | [2] 96.8% | [4] 99.4% | [5] 96% | [6] 95% | [7] 112% | [8] 90.9% | [9] 91.7%

CC(=O)c1cccc(N(C)S(=O)(=O)c2ccc(C)cc2)c1
inactive: [1] 94.2% | [3] 82.2% | [4] 90.4% | [5] 107% | [6] 101% | [8] 97.7% | [9] 94.9%

O=[N+]([O-])c1c(Cl)ncnc1Cl
inactive: [1] 110% | [2] 111% | [4] 107% | [7] 90% | [8] 99.1% | [9] 112%

CC(C)NC(=O)OCc1c(COC(=O)NC(C)C)c(-c2ccc(Cl)cc2)n2c1CCC2
inactive: [1] 94.4% | [3] 50.6% | [4] 57.6% | [5] 11.1% | [7] 44.5% | [8] 51.5% | [9] 21.9%
active: [6] 6.56%

CCOC(=O)c1c(C)[nH]c(C)c1C=O
inactive: [10] 102% | [2] 95.8% | [3] 104% | [4] 95.9% | [5] 102% | [6] 99.8% | [7] 92% | [8] 79.8%

C1C[S+]2CC[S+]1CC2
inactive: [1] 101% | [2] 101% | [4] 97.9% | [5] 99.2% | [6] 108% | [7] 105% | [8] 89.9% | [9] 100%

NS(=O)(=O)c1cc(=O)[nH]c(=O)[nH]1
inactive: [10] 112% | [2] 108% | [3] 100% | [4] 113% | [5] 104% | [6] 111% | [7] 190% | [8] 103% | [9] 148%

COc1cc2c(c(OC)c1OC)-c1ccc(SC)c(=O)cc1[C@@H](NC1OC(CO)C(O)C(O)C1O)CC2 (some centres not stated)
active: [1] 4.69% | [7] -14.3% | [8] 4.92% | [9] 1.36%
inactive: [3] 34.4% | [4] 42.1% | [5] 27.2% | [6] 18.7%
